Among the data in PubChem BioAssay are composite z-score and z-score values, retold here.

Experiment [1] is described as follows: compounds binding Alexa647 anti-His antibody – biochemical, small-molecule microarray, 635 nm fluorescence, artefact control for SMM control protein annotation, primary screen (AID 1128).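 Further: score merges feature fluorescence with signal-to-noise for each printed compound spot.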 The settings on record: higher = more signal.
For experiment [2], the system named is Human papillomavirus type 1a E7 protein (residues 1-88). In words: HPV1a E7 small-molecule binders, primary screen, biochemical, small-molecule microarray, residues 1-88, 635 nm (AID 1129). The settings on record: small-molecule microarray binding, fluorescence 635 nm; higher = more signal.
Experiment [3] addresses Focal adhesion kinase 1 (Homo sapiens) (UniProt Q05397). In words: PTK2 protein binding on printed compound slides – biochemical, small-molecule microarray, 635/667 nm fluorescence, BSA, DTT, primary screen (AID 1130).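 Further: composite of spot emission at 667 nm and signal to noise over triplicate slides.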 The settings on record: 635 nm fluorescence, higher = more signal.
Experiment [4] concerns Fibrinogen (Alexa647-labelled). Description: Alexa647-fibrinogen binding to printed small molecules – biochemical, small-molecule microarray, 635/667 nm fluorescence, artefact control for SMM control-protein annotation, profiling panel (AID 1131).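 Further: z-score merges 667 nm fluorescence with per-spot signal-to-noise over triplicate slides.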 The settings on record: fibrinogen-A647 binding fluorescence, higher = more signal.
The target of experiment [5] is Follistatin (Homo sapiens) (UniProt P19883). In words: FST protein binding to printed compounds – biochemical, small-molecule microarray, 635/667 nm fluorescence, primary screen (AID 1132). The settings on record: 635 nm fluorescence, higher = more signal.
The target in experiment [6] is Fibroblast growth factor 2 (Homo sapiens) (UniProt P09038). Description: basic fibroblast growth factor binding to printed compounds – biochemical, small-molecule microarray, 635/667 nm fluorescence, primary screen (AID 1133). The settings on record: FGF2, fluorescence 635/667, higher = more signal.
A short description of experiment [7]: JC-1 mitochondrial potential readout, lung cancer cells – cell-based, A549, JC-1 fluorescence, basal, 24 h, 100 nL, profiling panel (AID 1138).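 Further: A549 lung adenocarcinoma cells under basal conditions with no added stimulus; test concentration not given here.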 The settings on record: higher = more signal.
The subject of the next experiment is Lefty1. In words: Lefty1 protein binding to printed compounds – biochemical, small-molecule microarray, 635/667 nm fluorescence, primary screen (AID 1139). The settings on record: fluorescence 635/667, higher = more signal.
Experiment [8] has as its system wheat germ agglutinin (Triticum aestivum), Alexa647-labelled. In words: Alexa647-WGA lectin binding to printed small molecules – biochemical, small-molecule microarray, 635/667 nm fluorescence, artefact control for SMM control-protein annotation, profiling panel (AID 1140).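 Further: score merges 667 nm feature emission with signal to noise over triplicate slides.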 The settings on record: WGA-A647 binding, 635 nm fluorescence, higher = more signal.
The target of experiment [9] is Luciferin 4-monooxygenase (Photinus pyralis) (UniProt P08659). In words: inhibition of purified Photinus pyralis luciferase – biochemical, luminescence, purified enzyme, 2006 set, primary screen (AID 1141).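 Further: cell-free assay with purified firefly luciferase at 100 ng per well in PBS; test concentration not given here.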 The settings on record: purified firefly luciferase, SteadyGlo luminescence, 30 min; higher = more signal, called active from +8 up or from −8 down.
For experiment [10], the system named is Wnt5a (protein binding on small-molecule microarray). In words: small molecules binding Wnt5a protein – biophysical, small-molecule microarray, 635/667 nm fluorescence, primary screen (AID 1142).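 Further: fluorescence read at 667 nm with signal to noise per printed feature.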 The settings on record: 635 nm fluorescence, higher = more signal.
A short description of experiment [11]: ATP-based viability of Huh7 replicon cells – cell-based, CellTiter-Glo luminescence, basal, 48 h, cytotoxicity control for HCV replication inhibitor project, primary screen (AID 1143).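 Further: Huh7 hepatoma cells carrying a hepatitis C replication reporter with no stimulus; test concentration not given here.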 The settings on record: higher = more signal, called active from +8 up or from −8 down.
Experiment [12] is described as follows: Pseudomonas biofilm growth suppression – PAO1 strain, BacTiter-Glo luminescence, LB-PBS, primary screen (AID 1144). The settings on record: P. aeruginosa PAO1 biofilm, 12 h, higher = more signal.
Experiment [13] in a line: basal CRE-LacZ reporter activity in PC12 – cell-based, unstimulated, primary screen (AID 1145). The settings on record: no forskolin, luminescence, 4.5 h, higher = more signal, called active from +8 up or from −8 down.
Experiment [14] can be described thus: forskolin-driven CRE-LacZ activity in PC12 – cell-based, CRE-LacZ reporter, forskolin-stimulated, primary screen (AID 1146).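 Further: PC12 cells with 6xCRE LacZ reporter stimulated by forskolin 10 µM; beta-galactosidase reporter signal reflecting CREB driven transcription.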 The settings on record: luminescence, 4.5 h, higher = more signal, called active from +8 up or from −8 down.
In experiment [15] the target is Streptavidin (Streptomyces avidinii) (UniProt P22629). Description: compounds binding control protein streptavidin – biophysical, small-molecule microarray, 635/667 nm fluorescence, artefact control for SMM compound annotation, primary screen (AID 1147).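 Further: signal reflects streptavidin binding to arrayed compounds as a control protein.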 The settings on record: higher = more signal.
Experiment [16] in a line: probe aInhba binding on compound microarray – biochemical, small-molecule microarray, 635/667 nm fluorescence, primary screen (AID 1148).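 Further: score merges 667nm spot fluorescence with signal-to-noise for antibody binding to printed compounds.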 The settings on record: higher = more signal.
The target in experiment [17] is Torsin-1A (Homo sapiens) (UniProt O14656). In words: TOR1A wild-type binding on microarray – cell lysate, small-molecule microarray, lysate, 635/667 nm, primary screen (AID 1149). The settings on record: COS7 hTOR1A-WT lysate, 635 nm fluorescence, higher = more signal.
The target is the same in experiment [18]. Description: torsin A mutant lysate binding on microarrays – cell lysate, small-molecule microarray, COS7 lysate, 635/667 nm fluorescence, primary screen (AID 1150).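 Further: score pools 667 nm emission and signal to noise measuring lysate protein binding.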 The settings on record: COS7 hTOR1A mutant lysate, 635 nm fluorescence, higher = more signal.
Experiment [19] concerns Sonic hedgehog protein (Shh). Description: Sonic hedgehog microarray binding compounds – biochemical, small-molecule microarray, 635/667 nm fluorescence, primary screen (AID 1151).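 Further: Shh protein binding to compounds spotted on small-molecule microarray slides; score combines spot fluorescence intensity with signal-to-noise across triplicate slides.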 The settings on record: 635 nm fluorescence, higher = more signal.

The source made the active and inactive calls. Unless noted, how the calls were made is not given here.

Fibroblast growth factor 2 (Homo sapiens), sequence (P09038 whole entry, looked up): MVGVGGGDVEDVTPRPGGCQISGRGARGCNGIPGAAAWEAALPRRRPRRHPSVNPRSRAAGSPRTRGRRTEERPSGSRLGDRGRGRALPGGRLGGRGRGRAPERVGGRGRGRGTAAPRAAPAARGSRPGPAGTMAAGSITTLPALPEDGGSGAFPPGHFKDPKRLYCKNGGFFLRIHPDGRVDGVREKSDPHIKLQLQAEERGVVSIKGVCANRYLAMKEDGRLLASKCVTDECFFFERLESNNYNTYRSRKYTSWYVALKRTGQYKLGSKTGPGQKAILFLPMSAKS
Focal adhesion kinase 1 (Homo sapiens), sequence (Q05397 whole entry, looked up): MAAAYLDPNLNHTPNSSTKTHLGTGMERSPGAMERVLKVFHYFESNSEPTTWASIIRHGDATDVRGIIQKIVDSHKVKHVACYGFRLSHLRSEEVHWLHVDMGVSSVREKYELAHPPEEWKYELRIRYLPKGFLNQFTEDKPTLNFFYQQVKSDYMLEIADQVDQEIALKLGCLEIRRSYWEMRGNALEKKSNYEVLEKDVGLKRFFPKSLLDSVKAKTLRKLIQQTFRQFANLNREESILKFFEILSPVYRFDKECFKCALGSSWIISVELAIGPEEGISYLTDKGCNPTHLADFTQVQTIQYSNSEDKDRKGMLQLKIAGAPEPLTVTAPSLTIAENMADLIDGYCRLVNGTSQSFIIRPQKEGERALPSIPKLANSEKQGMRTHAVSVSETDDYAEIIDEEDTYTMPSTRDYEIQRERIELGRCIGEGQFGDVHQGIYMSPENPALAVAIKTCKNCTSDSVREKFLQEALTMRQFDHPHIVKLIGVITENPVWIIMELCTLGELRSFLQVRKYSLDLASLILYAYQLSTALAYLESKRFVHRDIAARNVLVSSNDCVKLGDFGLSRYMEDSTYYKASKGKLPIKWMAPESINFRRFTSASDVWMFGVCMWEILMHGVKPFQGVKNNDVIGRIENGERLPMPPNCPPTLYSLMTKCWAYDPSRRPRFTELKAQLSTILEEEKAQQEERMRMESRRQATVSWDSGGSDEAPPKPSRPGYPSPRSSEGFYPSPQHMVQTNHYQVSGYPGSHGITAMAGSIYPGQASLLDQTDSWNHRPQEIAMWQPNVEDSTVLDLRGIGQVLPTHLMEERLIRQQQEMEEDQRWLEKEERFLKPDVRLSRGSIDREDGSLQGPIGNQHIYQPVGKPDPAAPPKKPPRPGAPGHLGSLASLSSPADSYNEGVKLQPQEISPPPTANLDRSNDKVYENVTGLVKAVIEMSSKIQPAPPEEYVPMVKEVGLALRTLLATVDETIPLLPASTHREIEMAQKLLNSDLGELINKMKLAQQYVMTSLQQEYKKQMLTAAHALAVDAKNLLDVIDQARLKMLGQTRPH
Streptavidin (Streptomyces avidinii), sequence (P22629 whole entry, looked up): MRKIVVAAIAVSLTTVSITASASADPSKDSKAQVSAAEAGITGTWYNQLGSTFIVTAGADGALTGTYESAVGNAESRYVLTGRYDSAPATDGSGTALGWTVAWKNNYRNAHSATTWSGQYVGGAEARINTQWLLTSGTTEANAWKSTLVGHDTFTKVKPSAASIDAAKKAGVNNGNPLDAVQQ
Follistatin (Homo sapiens), sequence (P19883 whole entry, looked up): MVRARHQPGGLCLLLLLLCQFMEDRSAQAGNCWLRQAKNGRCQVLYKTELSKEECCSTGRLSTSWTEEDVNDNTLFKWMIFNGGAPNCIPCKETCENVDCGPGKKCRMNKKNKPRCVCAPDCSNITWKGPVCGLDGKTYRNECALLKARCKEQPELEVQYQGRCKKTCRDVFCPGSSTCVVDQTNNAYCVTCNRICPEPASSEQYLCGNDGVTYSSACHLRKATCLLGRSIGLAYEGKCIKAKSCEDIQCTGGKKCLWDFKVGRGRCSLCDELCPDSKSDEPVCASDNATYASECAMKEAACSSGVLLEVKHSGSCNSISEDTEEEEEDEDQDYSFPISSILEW
Torsin-1A (Homo sapiens), sequence (O14656 whole entry, looked up): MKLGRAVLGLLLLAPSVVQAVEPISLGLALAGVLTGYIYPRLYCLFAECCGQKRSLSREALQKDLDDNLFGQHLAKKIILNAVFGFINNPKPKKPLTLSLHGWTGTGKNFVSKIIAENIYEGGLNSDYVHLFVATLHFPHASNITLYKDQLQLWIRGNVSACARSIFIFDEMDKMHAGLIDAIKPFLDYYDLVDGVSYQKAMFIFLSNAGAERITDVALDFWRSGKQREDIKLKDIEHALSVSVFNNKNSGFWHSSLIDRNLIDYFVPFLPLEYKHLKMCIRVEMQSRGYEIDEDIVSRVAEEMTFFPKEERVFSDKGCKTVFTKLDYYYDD
Luciferin 4-monooxygenase (Photinus pyralis), sequence (P08659 whole entry, looked up): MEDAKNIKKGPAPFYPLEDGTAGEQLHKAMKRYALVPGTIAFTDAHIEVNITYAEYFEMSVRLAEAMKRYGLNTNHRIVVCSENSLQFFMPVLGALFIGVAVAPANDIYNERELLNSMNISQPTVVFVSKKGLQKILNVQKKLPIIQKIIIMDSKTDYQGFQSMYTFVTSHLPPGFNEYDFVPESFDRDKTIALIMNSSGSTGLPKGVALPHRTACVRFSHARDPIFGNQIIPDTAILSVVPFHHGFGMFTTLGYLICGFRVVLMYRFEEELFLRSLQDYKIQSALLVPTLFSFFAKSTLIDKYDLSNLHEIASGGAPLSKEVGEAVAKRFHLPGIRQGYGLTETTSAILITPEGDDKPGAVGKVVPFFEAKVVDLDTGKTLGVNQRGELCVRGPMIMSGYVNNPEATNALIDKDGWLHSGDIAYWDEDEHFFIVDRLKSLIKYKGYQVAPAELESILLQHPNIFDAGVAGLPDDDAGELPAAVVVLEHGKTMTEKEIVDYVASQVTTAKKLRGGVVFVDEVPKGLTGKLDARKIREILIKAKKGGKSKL

For `C=C(/C(=C/C[C@H](OC(C)=O)c1ccccc1OCCO)c1cnc2ccccc2c1)C(C)C`, the composite z-score in experiment [1] was -0.577; in experiment [2], 0.0336; in [3], 0.119; in [4], -0.498; in [5], 1.3; in experiment [6], 0.58. The composite z-score was determined as 0.505 with Lefty1; 1.07 in experiment [8]; 0.025 in [10]; 0.533 in [15]; 0.0543 in experiment [16]; 0.316 with Torsin-1A (Homo sapiens) [17]. Also, the composite z-score with Torsin-1A (Homo sapiens) [18] turned out to be 0.0233; in [19] it was 1.09. For the same compound, the z-score is 1.12 in experiment [7]; -1.14 (inactive) in [9]; -1.61 (inactive) in experiment [11]; 0.445 (inactive) in [12]; 4.98 (inactive) in experiment [13]; 1.49 (inactive) in [14].
On to `C=C[C@H](C)[C@@H](OC(=O)Nc1ccc(OC)cc1)c1ccc(O)c2ccccc12`, for which the composite z-score in experiment [1] was 0.965; in experiment [2], 0.0812; in experiment [3] it was -0.603; in experiment [4], -0.95; in experiment [5], 0.999; in [6], 0.0495. Besides, the composite z-score in the experiment with Lefty1 was 1.04; in [8], -0.235; in experiment [10], 0.198; in experiment [15], -0.387; in experiment [16], -0.206; with Torsin-1A (Homo sapiens) [17], 0.308. The composite z-score in the experiment with Torsin-1A (Homo sapiens) [18] was found to be 0.422; in experiment [19], 1.36. Further, the z-score was -1.64 in [7]; -5.17 (inactive) in experiment [9]; -6 (inactive) in experiment [11]; -0.899 (inactive) in [12]; 0.804 (inactive) in [13]; 0.819 (inactive) in experiment [14].
Turning to `CCOC(=O)C1=C[C@@H](C(C)(C)C)N(S(=O)(=O)c2ccc(C)cc2)[C@H]1c1ccc(F)cc1`, the composite z-score is 0.416 in experiment [1]; 1.21 in experiment [2]; -0.225 in experiment [3]; 0.939 in experiment [4]; 1.05 in [5]; 0.553 in experiment [6]. The composite z-score amounted to 0.96 in the experiment with Lefty1; 0.723 in experiment [8]; 0.219 in experiment [10]; 1.1 in experiment [15]; 0.255 in [16]; 0.159 with Torsin-1A (Homo sapiens) [17]. The figures for the composite z-score (with Torsin-1A (Homo sapiens) [18]; in experiment [19]) were 0.575 and 0.584, respectively. Further, the z-score in experiment [7] is 3.65; in experiment [9], 1.53 (inactive); in [11], -3.79 (inactive); in [12] it was 0.673 (inactive); in experiment [13] it was 0.0423 (inactive); in [14], 0.81 (inactive).
`C=C(CCCC)/C(=C/C[C@@H](OC(=O)c1ccncc1)c1ccc(OCCO)cc1)c1cc(C(=O)OC)ccc1OC`: the composite z-score in experiment [1] was 0.551; in [2] it was 1.12; in experiment [3], 0.0056; in experiment [4] it was -0.117; in experiment [5], 0.641; in experiment [6], 0.0097. The composite z-score with Lefty1 is 0.865; in [8] it was 0.229; in experiment [10], -0.109; in [15], 0.378; in experiment [16] it was -0.128; in the experiment with Torsin-1A (Homo sapiens) [17], 0.0383. The figures for the composite z-score (in the experiment with Torsin-1A (Homo sapiens) [18]; in experiment [19]) were 0.111 and 1.41, respectively. Further, the z-score in [7] was 1.21; in [9] it was -0.551 (inactive); in experiment [11] it was -1.43 (inactive); in [12], -0.0194 (inactive); in experiment [13], 2.32 (inactive); in [14], 1.99 (inactive).
Consider `COCCCNC(=O)[C@@]1(C)c2ccccc2C(=O)N(C(C)C)[C@H]1c1ccc(CO)cc1`, for which the composite z-score in [1] turned out to be 1.42; in experiment [2], 1.14; in experiment [3], 0.624; in [4], 0.648; in experiment [5] it was 1.16; in experiment [6], 0.802. Besides, the composite z-score with Lefty1 is 0.499; in [8], 0.342; in experiment [10], 0.292; in experiment [15] it was 0.889; in experiment [16] it was 0.143; with Torsin-1A (Homo sapiens) [17], -0.277. Also, the composite z-score worked out at 0.776 with Torsin-1A (Homo sapiens) [18] and 1.38 in experiment [19]. Further, the z-score in experiment [7] is 0.168; in experiment [9], -0.336 (inactive); in [11] it was 0.169 (inactive); in experiment [12] it was 0.0334 (inactive); in experiment [13] it was 0.234 (inactive); in experiment [14] it was 0.174 (inactive).
